The source made the active and inactive calls. The calls were made as follows: active = hit-call score of the fitted dose curve at least 0.9, where 1 is the maximum; inactive = score below 0.9.
Assays:
[1] = read-out: Forkhead box O1 (FOXO1), FOXO1 (gene 2308); test: LTEA_HepaRG_FOXO1: Life Technologies and Expression Analysis (LTEA) Assay for Forkhead box O1 (FOXO1) using HepaRG (AID 2283456); conditions: mRNA level, 48 h; actives raise or lower the signal
Summary of the method: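 Differentiated HepaRG cells, in serum-free induction medium with 0.5% DMSO, exposed 48 h in duplicate to 8-point half-log series from 100 uM. FOXO1 mRNA measured by TaqMan qRT-PCR, normalized to ACTB, GAPDH, POLR2A; bidirectional fit versus DMSO.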

[2] = CEETOX_H295R_TESTO: CeeTox H295R High-throughput Steroidogenesis Assay for Testosterone (TESTO) (AID 2283457); conditions: actives raise or lower the signal
Summary of the method: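 H295R adrenal cells, passage ≤10, exposed to chemicals for 48 h. Testosterone in medium measured by MTBE extraction and HPLC-MS/MS against a 7-point standard curve. Bidirectional fit versus DMSO; MTT viability checked in the same wells.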

[3] = read-out: growth arrest and DNA damage 45 (GADD45A), GADD45A (gene 1647); test: LTEA_HepaRG_GADD45A: Life Technologies and Expression Analysis (LTEA) Assay for growth arrest and DNA damage 45 (GADD45A) using HepaRG (AID 2283458); conditions: mRNA level, 48 h; actives raise or lower the signal
Summary of the method: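 Cells plated and cultured 48 h, switched to serum-free induction medium, then dosed for 48 h (100 uM top, half-log dilutions, 0.5% DMSO). RNA was isolated and transcript measured by Fluidigm qRT-PCR.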

[4] = read-out: Forkhead box O3 (FOXO3), FOXO3 (gene 2309); test: LTEA_HepaRG_FOXO3: Life Technologies and Expression Analysis (LTEA) Assay for Forkhead box O3 (FOXO3) using HepaRG (AID 2283459); conditions: mRNA level, 48 h; actives raise or lower the signal
Summary of the method: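 Differentiated human HepaRG cells, 48 h post-plating, exposed in duplicate for 48 h in serum-free induction medium; 8-point half-log series from 100 uM in 0.5% DMSO. FOXO3 mRNA by TaqMan qRT-PCR, normalized to ACTB/GAPDH/POLR2A; bidirectional fit versus DMSO.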

[5] = read-out: ABC Transporter (ABCB1), ABCB1 (gene 5243); test: LTEA_HepaRG_ABCB1: Life Technologies and Expression Analysis (LTEA) Assay for ABC Transporter (ABCB1) using HepaRG (AID 2283460); conditions: mRNA level, 48 h; actives raise or lower the signal
Summary of the method: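 HepaRG cells exposed in duplicate for 48 h in serum-free induction medium to eight half-log concentrations up to 100 uM in 0.5% DMSO. ABCB1 mRNA quantified by qRT-PCR, normalised to ACTB, GAPDH and POLR2A; fitted bidirectionally versus DMSO.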

[6] = read-out: growth arrest and DNA damage 45 (GADD45B), GADD45B (gene 4616); test: LTEA_HepaRG_GADD45B: Life Technologies and Expression Analysis (LTEA) Assay for growth arrest and DNA damage 45 (GADD45B) using HepaRG (AID 2283461); conditions: mRNA level, 48 h; actives raise or lower the signal
Summary of the method: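 Differentiated human HepaRG cells in serum-free induction medium exposed 48 h in duplicate to eight concentrations, top 100 uM, half-log steps, 0.5% DMSO. GADD45B mRNA by TaqMan qRT-PCR, normalized to ACTB, GAPDH, POLR2A; bidirectional fit versus DMSO.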

[7] = read-out: ABC Transporter (ABCC3), ABCC3 (gene 8714); test: LTEA_HepaRG_ABCC3: Life Technologies and Expression Analysis (LTEA) Assay for ABC Transporter (ABCC3) using HepaRG (AID 2283462); conditions: mRNA level, 48 h; actives raise or lower the signal
Summary of the method: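 Differentiated human HepaRG cells exposed 48 h in serum-free induction medium, 0.5% DMSO vehicle, 8-point half-log series to 100 uM in duplicate. ABCC3 mRNA by qRT-PCR, normalised to ACTB, GAPDH, POLR2A; bidirectional fit vs DMSO.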

[8] = read-out: ABC Transporter (ABCB11), ABCB11 (gene 8647); test: LTEA_HepaRG_ABCB11: Life Technologies and Expression Analysis (LTEA) Assay for ABC Transporter (ABCB11) using HepaRG (AID 2283463); conditions: mRNA level, 48 h; actives raise or lower the signal
Summary of the method: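 Differentiated human HepaRG cells in serum-free induction medium, dosed in duplicate for 48 h. Eight-point half-log series from 100 uM in 0.5% DMSO; ABCB11 mRNA by qRT-PCR, normalized to ACTB, GAPDH, POLR2A, fitted bidirectionally versus DMSO.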

[9] = read-out: ABC Transporter (ABCC2), ABCC2 (gene 1244); test: LTEA_HepaRG_ABCC2: Life Technologies and Expression Analysis (LTEA) Assay for ABC Transporter (ABCC2) using HepaRG (AID 2283464); conditions: mRNA level, 48 h; actives raise or lower the signal
Summary of the method: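 Differentiated HepaRG cells in serum-free induction medium exposed 48 h to eight half-log concentrations up to 100 uM, 0.5% DMSO, in duplicate. ABCC2 mRNA measured by qRT-PCR (TaqMan, Fluidigm), normalized to ACTB, GAPDH and POLR2A. Fitted in both directions against DMSO.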

[10] = read-out: Broad substrate specificity ATP-binding cassette transporter ABCG2 (Homo sapiens) (UniProt Q9UNQ0); test: LTEA_HepaRG_ABCG2: Life Technologies and Expression Analysis (LTEA) Assay for ABC Transporter (ABCG2) using HepaRG (AID 2283465); conditions: mRNA level, 48 h; actives raise or lower the signal
Summary of the method: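 Differentiated HepaRG cells were exposed for 48 h in serum-free induction medium to 8 half-log concentrations, top 100 uM, in 0.5% DMSO. ABCG2 mRNA was measured by qRT-PCR, normalized to ACTB, GAPDH and POLR2A, with bidirectional fitting versus DMSO.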

[11] = read-out: ATP-citrate lyase (ACLY), ACLY (gene 47); test: LTEA_HepaRG_ACLY: Life Technologies and Expression Analysis (LTEA) Assay for ATP-citrate lyase (ACLY) using HepaRG (AID 2283466); conditions: mRNA level, 48 h; actives raise or lower the signal
Summary of the method: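 Differentiated HepaRG cells exposed 48 h in serum-free induction medium to eight half-log concentrations up to 100 uM in 0.5% DMSO, duplicates. Transcript measured by Fluidigm TaqMan qRT-PCR, normalized to ACTB, GAPDH, POLR2A; bidirectional fit versus DMSO.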

[12] = read-out: Peroxisomal acyl-coenzyme A oxidase 1 (ACOX1) gene, ACOX1 (gene 51); test: LTEA_HepaRG_ACOX1: Life Technologies and Expression Analysis (LTEA) Assay for Peroxisomal acyl-coenzyme A oxidase 1 (ACOX1) gene using HepaRG (AID 2283467); conditions: mRNA level, 48 h; actives raise or lower the signal
Summary of the method: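 HepaRG cells, plated 48 h then switched to serum-free induction medium, were exposed in duplicate for 48 h to 8-point half-log concentrations up to 100 uM in 0.5% DMSO. ACOX1 mRNA was measured by qRT-PCR, normalized to ACTB/GAPDH/POLR2A, and fitted bidirectionally versus DMSO.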

[13] = read-out: Alkaline Phosphatase, Placental (ALPP) gene, ALPP (gene 250); test: LTEA_HepaRG_ALPP: Life Technologies and Expression Analysis (LTEA) Assay for Alkaline Phosphatase, Placental (ALPP) gene using HepaRG (AID 2283468); conditions: mRNA level, 48 h; actives raise or lower the signal
Summary of the method: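 HepaRG cells plated 48 h, then exposed in duplicate for 48 h in serum-free induction medium to 8-point half-log series from 100 uM in 0.5% DMSO. ALPP mRNA by TaqMan qRT-PCR, normalized to ACTB/GAPDH/POLR2A; bidirectional fit versus DMSO.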

[14] = read-out: Bcl-2 (BAD) gene, BAD (gene 572); test: LTEA_HepaRG_BAD: Life Technologies and Expression Analysis (LTEA) Assay for Bcl-2 (BAD) gene using HepaRG (AID 2283469); conditions: mRNA level, 48 h; actives raise or lower the signal
Summary of the method: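 Differentiated HepaRG cells were exposed in duplicate in 0.5% DMSO for 48 h to eight-point half-log concentrations up to 100 uM. BAD mRNA was measured by Fluidigm TaqMan qRT-PCR, normalized to ACTB, GAPDH and POLR2A, and fitted bidirectionally against DMSO.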

[15] = read-out: Bcl-2 (BAX) gene, BAX (gene 581); test: LTEA_HepaRG_BAX: Life Technologies and Expression Analysis (LTEA) Assay for Bcl-2 (BAX) gene using HepaRG (AID 2283470); conditions: mRNA level, 48 h; actives raise or lower the signal
Summary of the method: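 HepaRG (human liver), 48 h exposure, duplicate wells. 8-pt curve, half-log from 100 uM, 0.5% DMSO. BAX transcript by TaqMan qRT-PCR; ACTB/GAPDH/POLR2A normalization; gain or loss vs DMSO baseline.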

[16] = read-out: adenosine kinase (ADK) gene, ADK (gene 132); test: LTEA_HepaRG_ADK: Life Technologies and Expression Analysis (LTEA) Assay for adenosine kinase (ADK) gene using HepaRG (AID 2283471); conditions: mRNA level, 48 h; actives raise or lower the signal
Summary of the method: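 ADK expression quantified by qRT-PCR, normalised to three housekeeping genes, after 48 h exposure of HepaRG cells to eight concentrations (top 100 uM, half-log steps, duplicate, 0.5% DMSO). Up- or down-regulation fitted relative to vehicle.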

[17] = read-out: Alpha-fetoprotein (AFP) gene, AFP (gene 174); test: LTEA_HepaRG_AFP: Life Technologies and Expression Analysis (LTEA) Assay for Alpha-fetoprotein (AFP) gene using HepaRG (AID 2283472); conditions: mRNA level, 48 h; actives raise or lower the signal
Summary of the method: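 HepaRG, single lot; 48 h post-plating -> serum-free induction medium; cpd 8-pt, 100 uM top, half-log, 0.5% DMSO, duplicate, 48 h. RNA -> qRT-PCR AFP, norm ACTB/GAPDH/POLR2A. Bidirectional fit vs DMSO.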

BCL2L11 (gene 10018) = test: LTEA_HepaRG_BCL2L11: Life Technologies and Expression Analysis (LTEA) Assay for Bcl-2 (BCL2L11) gene using HepaRG (AID 2283473); conditions: mRNA level, 48 h; actives raise or lower the signal
Summary of the method: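 Differentiated human HepaRG cells were exposed 48 h in serum-free induction medium to eight half-log concentrations up to 100 uM in 0.5% DMSO, in duplicate. BCL2L11 mRNA was quantified by TaqMan qRT-PCR, normalized to ACTB, GAPDH and POLR2A; induction or repression fitted versus DMSO.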

[18] = read-out: Apolipoprotein A-V (APOA5) gene, APOA5 (gene 116519); test: LTEA_HepaRG_APOA5: Life Technologies and Expression Analysis (LTEA) Assay for Apolipoprotein A-V (APOA5) gene using HepaRG (AID 2283474); conditions: mRNA level, 48 h; actives raise or lower the signal
Summary of the method: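 Differentiated HepaRG cells in serum-free induction medium, exposed 48 h in duplicate to eight half-log concentrations topping at 100 uM (0.5% DMSO). APOA5 mRNA by Fluidigm TaqMan qRT-PCR, normalized to ACTB, GAPDH and POLR2A; bidirectional fit versus DMSO.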

[19] = read-out: Apoptosis regulator Bcl-2 (Homo sapiens) (UniProt P10415); test: LTEA_HepaRG_BCL2: Life Technologies and Expression Analysis (LTEA) Assay for Bcl-2 gene using HepaRG (AID 2283475); conditions: mRNA level, 48 h; actives raise or lower the signal
Summary of the method: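 HepaRG, plated 48 h then switched to serum-free induction medium; dosed 48 h, 8 conc. (max 100 uM, half-log steps), duplicate, 0.5% DMSO. Lysis in RLT, RNA isolated, TaqMan qRT-PCR for BCL2; ACTB/GAPDH/POLR2A normalisation; bidirectional fit vs DMSO.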

Measured: AC50

Chain of Apoptosis regulator Bcl-2 (Homo sapiens) (P10415 whole entry, looked up): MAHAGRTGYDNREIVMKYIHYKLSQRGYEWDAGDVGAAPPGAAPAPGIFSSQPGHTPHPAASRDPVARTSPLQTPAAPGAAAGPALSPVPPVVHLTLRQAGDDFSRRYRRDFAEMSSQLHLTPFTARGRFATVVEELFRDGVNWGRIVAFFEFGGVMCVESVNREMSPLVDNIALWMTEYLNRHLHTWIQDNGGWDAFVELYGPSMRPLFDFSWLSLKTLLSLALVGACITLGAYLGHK
Chain of Broad substrate specificity ATP-binding cassette transporter ABCG2 (Homo sapiens) (Q9UNQ0 whole entry, looked up): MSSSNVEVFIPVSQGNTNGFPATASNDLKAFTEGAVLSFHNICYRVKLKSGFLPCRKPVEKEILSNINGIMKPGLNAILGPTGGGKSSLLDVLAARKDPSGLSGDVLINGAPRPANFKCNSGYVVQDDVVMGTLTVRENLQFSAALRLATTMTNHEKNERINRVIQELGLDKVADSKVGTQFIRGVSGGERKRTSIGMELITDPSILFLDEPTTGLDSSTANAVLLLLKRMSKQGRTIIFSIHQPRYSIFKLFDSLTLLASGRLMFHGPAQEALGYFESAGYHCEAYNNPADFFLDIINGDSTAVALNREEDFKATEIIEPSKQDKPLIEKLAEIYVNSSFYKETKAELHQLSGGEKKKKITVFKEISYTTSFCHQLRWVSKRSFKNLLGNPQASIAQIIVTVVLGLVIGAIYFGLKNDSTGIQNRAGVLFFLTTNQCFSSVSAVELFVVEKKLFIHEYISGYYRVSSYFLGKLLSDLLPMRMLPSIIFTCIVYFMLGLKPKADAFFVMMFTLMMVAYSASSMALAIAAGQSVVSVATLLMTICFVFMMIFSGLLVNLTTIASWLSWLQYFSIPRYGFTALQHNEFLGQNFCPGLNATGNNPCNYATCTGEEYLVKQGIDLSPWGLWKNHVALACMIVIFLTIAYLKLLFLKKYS

Cc1c(C)c2c(c(C)c1O)CCC(C)(COc1ccc(CC3SC(=O)NC3=O)cc1)O2 (centres undefined)
active: [3] 0.262 µM | [4] 88.4 µM | [6] 37.7 µM | [8] 15.8 µM | [9] 93.7 µM | [12] 97.6 µM | [13] 15.8 µM | [15] 29.6 µM | [17] 25 µM | BCL2L11 (gene 10018) 90.1 µM
inactive: all other assays above

COC(=O)CCC(=O)OC
not listed: [2]
inactive: all other assays above

From PubChem BioAssay (EPA / NIEHS)
